According to PubChem BioAssay AID1852 (Sanford-Burnham Center for Chemical Genomics, 2009):
Hit rate of the full screen: of about 2,500 compounds, about 1,100 (44%) were called active.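 The calls were made as follows: active = inhibition above 50% at 4 µM in the single-point screen; inactive = inhibition of 50% or less.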 The set was probably picked from earlier hits. This is one part of the list.

test: TNF-a-driven NF-kB reporter inhibitors, primary screen, selectivity assay for NOD1/NOD2 signaling inhibitor project, cell-based, HEK293T NF-kB-Luc, luminescence (AID 1852); settings: TNF-a induced, 14 h, at 4 µM, stronger effect = higher value

inhibition, inactive:
Fc1ccc(Sc2nc(-c3ccccc3)nnc2C(F)(F)F)cc1 40.3%
CN(C(=O)/C=C/c1ccc([N+](=O)[O-])s1)c1ccccc1 37.1%
CCC(Cc1ccccc1)NS(=O)(=O)c1ccc2c(c1)NC(=O)C(C)S2 (centres undefined) -1.2%
COc1ccc2[nH]c3c(c2c1)CCN1C(=O)N([C@@H](C)C(=O)NC2CC2)C(=O)[C@]31C 24.6%
CCc1nc2ccccc2c(C(=O)OCC(=O)Nc2cccc(S(=O)(=O)N3CCOCC3)c2)c1C -0.6%
Cc1ccc(C)c(OCC(=O)Nc2nc3ccc([N+](=O)[O-])cc3s2)c1C 43.5%
COc1ccc(-c2csc3ncnc(N4CCN(c5ccccc5[N+](=O)[O-])CC4)c23)cc1 -57.1%
Cc1ccccc1N1CCN(S(=O)(=O)c2nnc(NC(=O)c3ccc(F)cc3)s2)CC1 -27.1%
CCOc1ccc(C(=O)C(CCC(CN(C)C)C(=O)c2ccc(OCC)cc2)CN(C)C)cc1 (centres undefined) 12.6%
COc1cc(C(=O)Nc2sc3c(c2C(=O)O)CCC(C)C3)cc(OC)c1OC (centres undefined) 40%
COc1ccc(C(C)=O)cc1Cn1c(=O)cc(C)[nH]c1=O 40.6%
COc1ccc(NC(=O)/C(C#N)=C/c2cc(C)n(-c3ccc(N4CCOCC4)c([N+](=O)[O-])c3)c2C)cc1 15%
O=C(Nc1ccc2oc(-c3cccnc3)nc2c1)c1ccc([N+](=O)[O-])o1 43.1%
COc1ccccc1N1CCN(C(=O)C2CCCN(S(=O)(=O)c3ccc4c(c3)oc(=O)n4C)C2)CC1 (centres undefined) 19.5%
CCn1cc(CN2CCCC(C(=O)c3ccc(-c4ccccc4)cc3)C2)cn1 (centres undefined) 5.2%

inhibition, active:
COc1ccc2c(c1)-c1c(ssc1=S)C(C)(C)N2 92.8%
O=C(c1ccccc1)N1CCSc2sccc2C1=O 52.7%
CCOc1cc(/C=C2\CCC/C(=C\c3cc(Cl)c(O)c(OCC)c3)C2=O)cc(Cl)c1O 87.7%
Cc1ccc(S(=O)(=O)Nc2ccccc2/C=N/c2nc3ccccc3n2C)cc1 89.4%
O=C(Nc1nc(-c2cccs2)cs1)c1ccc(S(=O)(=O)N2CCCC2)cc1 83.9%
Cc1ccc(C(=O)NC(=S)N(C)C2CCCCC2)cc1Br 106%
Cc1csc2ncnc(N3CCN(C(=S)Nc4ccc(C(F)(F)F)cc4)CC3)c12 66.1%
CCC1Sc2ccc(S(=O)(=O)Nc3ccc(OC)c(OC)c3)cc2NC1=O (centres undefined) 51.8%
COc1ccccc1CNc1ncnc2sccc12 54.1%
